# Screening data deposited in PubChem BioAssay by National Center for Advancing Translational Sciences (NCATS).
# aGal spleen mod: alpha-galactosidase A (human) modulation; Potency, µM (doses to about 80 µM), without a hit: at the highest dose activity change, negative = inhibition, usual class: inhibitors; AID 2107; hit rate 0.008% among 240,000; human spleen homogenate, 4MU-alpha-Gal fluorescence, 40 min; P06280;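 also: potency is read from the fitted curve at half-maximal effect; 0% = enzyme with vehicle and -100% = no enzyme basal signal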
#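 Human spleen homogenate (1 ug) was the enzyme source, with 4-methylumbelliferyl-alpha-D-galactopyranoside (1 mM final) in pH 5.0 citrate buffer with 0.01% Tween-20. Compounds were titrated; after 40 min at 37C, NaOH/glycine stop, 4-MU fluorescence read; AC50 from Hill fits.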
# GAA spleen mod: lysosomal alpha-glucosidase (human) modulation; Potency, µM (series often up to 79.9 µM), for the others: at the top dose activity change, negative = inhibition, usual class: inhibitors; human spleen homogenate, 4-MU-alpha-glucoside fluorescence; hit rate 0.006% among 240,000; P10253;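 also: potency is read from the fitted curve at half-maximal effect; 0% = enzyme with vehicle and -100% = no enzyme basal signal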
#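 AC50 values come from Hill-equation fits of concentration-response data, normalized to no-enzyme and full-activity controls. Enzyme source: 1 ug human spleen homogenate; 1 mM fluorogenic 4-MU glucoside, pH 5.0 citrate buffer, 37 C, 40 min.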
# GAA glycogen mod: alters human alpha-glucosidase cleavage of glycogen; hit rate 0.38% among 300,000; P10253; Potency, µM (doses to about 76.4 µM), inactives show at the highest dose activity change, negative = inhibition, hits mostly inhibitors; recombinant GAA, glycogen substrate, Amplex Red glucose oxidase fluorescence;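 also: potency is read from the fitted curve at half-maximal effect; 0% = full enzyme reaction and -100% = no-enzyme basal signal; the screen sought inhibitors and activators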
#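 Natural-substrate format: glycogen cleavage by 4 nM human enzyme, glucose read by Amplex Red coupling (Ex 573, Em 610 nm). Normalized to enzyme and no-enzyme controls.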
# GLA inh pH 4.5: blocks human alpha-galactosidase A at pH 4.5; P06280; activity change, negative = inhibition, % at 105 µM; 230,000 tested, under 10 active; purified enzyme, 4-MU-alpha-Gal fluorescence, pH 4.5; AID 1467;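 also: 0% = full activity with enzyme and -100% = basal without enzyme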
# Target sequence (P06280 whole entry, looked up): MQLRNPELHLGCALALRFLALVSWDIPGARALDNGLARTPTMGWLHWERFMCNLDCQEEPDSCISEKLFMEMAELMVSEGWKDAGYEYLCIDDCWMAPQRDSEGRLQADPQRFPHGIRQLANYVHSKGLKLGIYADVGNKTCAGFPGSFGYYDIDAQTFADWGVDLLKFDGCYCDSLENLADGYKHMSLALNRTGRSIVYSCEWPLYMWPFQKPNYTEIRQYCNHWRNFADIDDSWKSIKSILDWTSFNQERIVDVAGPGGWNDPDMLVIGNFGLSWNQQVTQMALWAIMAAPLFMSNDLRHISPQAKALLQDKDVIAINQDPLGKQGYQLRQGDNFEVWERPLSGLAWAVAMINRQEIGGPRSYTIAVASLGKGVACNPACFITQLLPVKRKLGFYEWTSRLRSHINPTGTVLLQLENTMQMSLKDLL
# N370S GC mod: inhibitors or activators of N370S glucocerebrosidase for Gaucher disease. Potency, µM (titrated, usually from 59.4 µM), inactives show top-dose activity change, negative = inhibition, most hits filed as inhibitors. P04062. hit rate 0.092% among 330,000. N370S GC spleen homogenate, 4MU-glucoside fluorescence;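 also: potency is read from the fitted curve at half-maximal effect; 0% = full enzyme activity and -100% = no enzyme basal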
# GAA inh: alpha-glucosidase (human) inhibition; P10253; purified human GAA, 4-MU-alpha-glucoside fluorescence; Potency, µM (doses to about 76.9 µM), without a hit: at the highest dose activity change, negative = inhibition, hits mostly inhibitors; hit rate 0.005% among 200,000; AID 1466;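 also: potency is read from the fitted curve at half-maximal effect; plate controls were uninhibited enzyme wells for no effect and no-enzyme background for full effect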
#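 Human alpha-glucosidase, 4 nM, pre-mixed with test compounds before 400 uM 4-methylumbelliferyl substrate; 20 min room temperature at pH 5.0. Fluorescence read after pH 10 stop; AC50 values from Hill-equation fits.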
# * = called active by the depositor; ? = inconclusive; . = no result shown; [ ] = remark or other dose. Compounds with a hit are over-represented: about 0.43% of the library has one in this group of screens. Calls follow the shape of the dose curve; as a rule, active = well fitted curve in the direction sought with a large enough effect; inconclusive = small, poorly fitted or top-dose-only effect, or another doubt; inactive = no such curve, though single readings can be large; an effect the other way counts as inactive or inconclusive.
SMILES,aGal spleen mod,GAA spleen mod,GAA glycogen mod,GLA inh pH 4.5,N370S GC mod,GAA inh
Cc1[nH]c2ccccc2c1/C=N/Nc1ccccc1[N+](=O)[O-],10%,2%,6.3µM*,2,10%,-3%
Cc1ccc(S(=O)(=O)N2CCN(CC(=O)N/N=C\c3ccc(O)c(O)c3)CC2)cc1,-18%,?,6.3µM*,4,-20%,.
c1ccc2c(c1)SCc1c-2[nH]c2ccccc12,-6%,-2%,.,.,0%,.
Cc1cc(-c2ccccc2)nc2[nH]n(-c3ccccc3)c(=O)c12,0%,-2%,35µM*,4,-4%,0%
CCN(CC)c1ccc(/C=N/Nc2cccc(C)c2)c(O)c1,-3%,-9%,-27%,2,-2%,1%
CC[C@H](C)[C@H](N)C(=O)N[C@H]1CCC(=O)NCC(C(=O)N[C@@H](Cc2ccc(O)cc2)C(=O)N[C@@H](CCCNC(=N)N)C(=O)N[C@@H](CC(C)C)C(=O)N[C@@H](CCCNC(=N)N)C(=O)N[C@@H](Cc2ccc(O)cc2)C(N)=O)NC(=O)[C@@H]2CCCN2C(=O)[C@@H](NC(=O)[C@@H](N)[C@@H](C)CC)CCC(=O)NCC(C(=O)N[C@@H](Cc2ccc(O)cc2)C(=O)N[C@@H](CCCNC(=N)N)C(=O)N[C@@H](CC(C)C)C(=O)N[C@@H](CCCNC(=N)N)C(=O)N[C@@H](Cc2ccc(O)cc2)C(N)=O)NC(=O)[C@@H]2CCCN2C1=O (stereo partly drawn),-10%,0%,.,.,-8%,.
CC1(C)OC(=O)C(=NNc2ccc(O)cc2)C(=O)O1,-7%,-12%,11µM*,2,-23%,-3%
Cc1ccccc1/C=N/Nc1nc2ccccc2[nH]1,-7%,-7%,?,0,-14%,-8%
O=c1[nH][nH]cc1C=Nc1ccccc1O,-2%,-20%,?,-6,7%,6%
Cc1ccc(S(=O)(=O)Nc2cccc3ccc[n+](C)c23)cc1,6%,6%,.,.,-14%,.
Oc1ccc(-c2nc(-c3ccc(O)c(O)c3)cs2)cc1,6%,1%,11µM*,-2,-18%,-9%
COc1cc(C(CCN2CCOCC2)c2c(OC)cc(OC)c3c2OC(=O)CC3c2ccc(N(C)C)cc2)cc(OC)c1OC (stereo not drawn),0%,2%,-21%,-3,?,.
CC1=CC(=O)C2=C(C)CC[C@H]3[C@H](C)C(=O)O[C@@H]3C12 (stereo partly drawn),5%,-5%,.,.,-5%,.
Cc1cc(=O)n(-c2ccc(O)cc2)[nH]1,4%,-5%,14µM*,0,-2%,3%
Cc1ccc2oc(C(=O)Nc3ccc(S(=O)(=O)N4CCCCC4C)cc3)cc(=O)c2c1 (stereo not drawn),.,.,7.1µM*,.,.,.
Cc1cccc(NC(=S)NNC(=S)NCc2ccccc2)c1,-5%,-1%,7.9µM*,-6,10%[12.8 µM],-7%
Nc1[nH]ncc1-c1ccc(Cl)cc1,15%,.,-18%,1,-2%,-8%
CCOC(=O)c1c(C)n(C)c2ccc(O)c(CN(C)C)c12,7%,-13%,25µM*,-5,-4%,-8%
CCN=c1scc(C)n1/N=C/c1ccc(O)c(O)c1O,-6%,-16%,16µM*,-20,-22%,-9%
O=C(O)c1ccc(-c2nc(-c3ccc(Cl)c(Cl)c3)cs2)cc1,-4%,7%,6%,-1,13%,2%
CCOC(=O)C(=O)c1c(-c2ccc(C)cc2)nc2ccccn12,2%,-5%,-10%,-5,3%,-5%
COc1ccc(N(CC(=O)Nc2cccc(F)c2)S(=O)(=O)c2c(C)[nH]c(=O)[nH]c2=O)cc1,.,.,.,.,11µM*,.
COc1ccc(C2=Nn3c(nnc3-c3ccc(OC)c(OC)c3)SC2)cc1,1%,6%,.,.,-2%,.
O=C(/C=C/c1ccc2c(c1)OCO2)c1cccs1,14%,?,.,-11,25%,.
S=C(NCc1ccccc1)Nc1cccc(Cl)c1,-10%,-8%,8%,-2,?,-1%
